Test results as given in the supplement of paper PMC7858590.
“And” between values parts separate entries of the source, which are not always exact repeats. Equal values may be shown once.

system: human monocyte-derived macrophages (polarized); assay: cell shape (eccentricity) Z-score vs DMSO control; higher = more elongated, M2-like morphology; details: 5 µM; 24 h; macrophage state: M1-polarized (IFNg + TNFa), cytokines present during treatment
Procedure: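 Primary-screen hits were rescreened on polarized hMDMs with the differentiating cytokines (IL-4 + IL-13 or IFNg + TNFa) kept in the medium during treatment with compound at 5 uM for 24 h. The eccentricity Z-score vs DMSO wells is averaged over experiments.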

Row | Structure (SMILES) | cell shape (Z-score)
1 | O=C(Nc1ccc(OC(F)(F)F)cc1)c1sccc1NCc1ccnc2ccccc12 | 3.81
2 | CC(C)CNc1ccnc(NCc2csc(-c3ccccc3)n2)n1 | -11.9
3 | CC1CNCCN1S(=O)(=O)c1cccc2cnccc12 (stereo not given) | -1.72
4 | CNC(=O)c1ccccc1Sc1ccc2c(/C=C/c3ccccn3)n[nH]c2c1 | 8.44 and 13.2
5 | CC(N)C(=O)OC(C)(C)Cc1ccc(Cl)cc1 (stereo not given) | -2.3
6 | O=c1cc(-c2ccccc2F)[nH]c2cc3c(cc12)OCO3 | 0.5
7 | Cc1c(C(=O)Nc2ccc(N3C[C@@H](C)O[C@@H](C)C3)nc2)cccc1-c1ccc(OC(F)(F)F)cc1 | 8.76
8 | Cc1cc(Nc2nc(N[C@@H](C)c3ncc(F)cn3)ncc2Cl)[nH]n1 | 10.1
9 | Nc1nc(Nc2ccc3c(c2)CCC(N2CCCC2)CC3)nn1-c1cc2c(nn1)-c1ccccc1CCC2 (stereo not given) | -4.94
10 | Cn1cnc(-c2cc3nccc(Oc4ccc(NC(=S)NC(=O)Cc5ccccc5)cc4F)c3s2)c1 | 3.19
11 | COc1cc(-c2ccc(=O)[nH]n2)ccc1OC(F)F | -4.29
12 | C[C@]1(CO)CN(c2cc(C(=O)Nc3ccc4c(c3)-c3c(c(C(N)=O)nn3-c3ccc(F)cc3)CC4)c(Cl)cn2)C[C@@]1(C)CO | -7.03
13 | O=c1cc(-c2ccc(O)cc2)oc2cc(O)ccc12 | 2.2
14 | Clc1ccc(C2(c3ccc(-c4cn[nH]c4)cc3)CCNCC2)cc1 | 24.9
15 | CC(C)(C)c1nc(-c2cccc(NS(=O)(=O)c3c(F)cccc3F)c2F)c(-c2ccnc(N)n2)s1 | -2.77
16 | Cc1c(-c2ccnc(Nc3ccc(N4CCNCC4)cc3)n2)sc(=O)n1C | 7.79
17 | C#C[C@]1(O)CC[C@H]2[C@@H]3CCC4=Cc5oncc5C[C@]4(C)[C@H]3CC[C@@]21C | -4.38
18 | CC(=Cc1ccc(C(=O)O)cc1)c1ccc2c(c1)C(C)(C)CCC2(C)C | -2.82
19 | O=C(O)c1ccc2c(c1)nc(Nc1cccc(Cl)c1)c1ccncc12 | 9.47
20 | CC1(C)C(=O)C=CC2(C)C1C=CC1(C)C2CCC2(C)C(c3ccoc3)OC(=O)C3OC312 (stereo not given) | -1.04
21 | COc1c(OC)c(O)c2c(=O)c(O)c(-c3ccccc3)oc2c1OC | 5.45
22 | O=C(Nc1ccncc1)c1cc([N+](=O)[O-])ccc1Cl | 5.38
23 | O=S(=O)(c1cccc2cnccc12)N1CCNCC1 | 3.08
24 | COc1ccc2c(c1OC)CN(C)CCc1cc3c(cc1C(=O)C2)OCO3 | -5.59
25 | CN(C)CCC=C1c2ccccc2COc2ccccc21 | -7.17
26 | Cc1[nH]c2ccccc2c1CCNCc1ccc(/C=C/C(=O)NO)cc1 | 6.17
27 | CS(=O)(=O)c1cccc(CNc2nc(Nc3ccc4c(c3)CCC(=O)N4)ncc2C(F)(F)F)c1 | -3.99
28 | COc1cc2nccc(Oc3ccc(NC(=O)Nc4cc(C)on4)c(Cl)c3)c2cc1OC | 7.92

same assay, conditions: 5 µM; 24 h; macrophage state: M2-polarized (IL-4 + IL-13), cytokines present during treatment

Row | Structure (SMILES) | cell shape (Z-score)
29 | Oc1ccc(-c2nc(-c3ccc(F)cc3)c(-c3ccncc3)[nH]2)cc1 | -2.38
30 | COC(=O)Nc1nc2cc(Sc3ccccc3)ccc2[nH]1 [Fenbendazole] | -14.3
31 | Cc1cc2nc3c(=O)[nH]c(=O)nc-3n(C)c2cc1C=O | 6.26
32 | C=C1C(=O)OC2CC3(C)CCC=C(CO)C3CC12 (stereo not given) | -5.59
33 | Nc1ccccc1NC(=O)c1ccc(CNC(=O)OCc2cccnc2)cc1 | -0.828
34 | C=C(NC(=O)C(=C)NC(=O)c1csc(C2=N[C@@H]3c4csc(n4)[C@H]4NC(=O)c5csc(n5)[C@H]([C@](C)(O)[C@@H](C)O)NC(=O)[C@H]5CSC(=N5)/C(=C/C)NC(=O)[C@H]([C@@H](C)O)NC(=O)c5csc(n5)[C@]3(CC2)NC(=O)[C@H](C)NC(=O)C(=C)NC(=O)[C@H](C)NC(=O)[C@H]([C@@H](C)CC)N[C@@H]2C=Cc3c([C@H](C)O)cc(nc3[C@H]2O)C(=O)O[C@@H]4C)n1)C(N)=O [Thiostrepton.2mM] | -5.55
35 | CC1=CC(=O)c2ccccc2C1=O | -2.13
36 | COc1ccc(/C=C/C(=O)c2ccc(O)cc2O)cc1 | -3.18
37 | CCCSc1ccc2[nH]c(NC(=O)OC)nc2c1 | -6.38
38 | CCCCC[C@H](O)/C=C/[C@H]1[C@H](O)CC(=O)[C@@H]1CCCCCCC(=O)O | -28.2
39 | CN(C)CCC=C1c2ccccc2COc2ccccc21 | -5.83
40 | COC(=O)Nc1nc2cc(Sc3ccccc3)ccc2[nH]1 | -6.87
